± gives the standard deviation of the averaged measurements.
test system: MDA-MB-231; experiment: cell viability relative to vehicle unstimulated control (fraction); higher = more viable cells; conditions: pre-treatment time: 18 h then 24 h IFNg/TNF
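Throughout, for cell viability relative to vehicle unstimulated control: viability of the cells left after supernatant collection, read with Deep Blue dye added for 4 h, as absorbance at 570 nm minus 600 nm.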

SMILES | cell viability
C=C1[C@H](OC(=O)c2cccnc2)C[C@H]2[C@@H](/C=C(\C)C(=O)[C@@]3(OC(C)=O)C[C@H](C)[C@H](OC(=O)c4ccccc4)[C@@H]3[C@H]1OC(C)=O)C2(C)C [Euphorbia factor L9] (compound dose: 10 uM) | 1.07 ± 0.095
CC1CCC(C(C)C)C(O)C1 (single isomer, unassigned; (-)) [(-)-Menthol] (compound dose: 10 uM) | 0.899 ± 0.076
C[C@H]1[C@H](C)CC[C@]2(C(=O)O)CC[C@]3(C)C(=CC[C@@H]4[C@@]5(C)C[C@@H](O)[C@H](O)C(C)(C)[C@@H]5CC[C@]43C)[C@H]12 [Corosolic acid] (compound dose: 10 uM) | 1.07 ± 0.16

test system: MDA-MB-231; experiment: kynurenine production, fold change vs DMSO IFNg/TNF control; higher = more kynurenine produced (less inhibition); conditions: pre-treatment time: 18 h then 24 h IFNg/TNF
Method in brief: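 MDA-MB-231 cells (7 × 10^4/well, 96-well plates, seeded 24 h earlier) were pre-treated 18 h with each natural product in 0.1% DMSO, then stimulated 24 h with IFNγ (1 U/ml) and TNF (6.25 ng/ml) at 37°C. Supernatant kynurenine was read at 492 nm after trichloroacetic acid and p-dimethylaminobenzaldehyde treatment, against 0–100 μM standards. Kynurenine production is the fold change over cytokine-stimulated vehicle wells on the same plate, averaged over duplicate plates in the first screening round.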

SMILES | kynurenine production
CC1=CC[C@@H](C(C)(C)O)CC1 [α terpineol (mixed)] (compound dose: 10 uM) | 0.876 ± 0.082
C=C1C(=O)O[C@H]2C[C@@H](C)[C@@H]3[C@@H](OC(C)=O)C[C@H](O)[C@@]3(C)[C@@H](OC(C)=O)[C@H]12 [Britannin] (compound dose: 10 uM) | 0.268 ± 0.075
CC(=O)OC(CC12C3C(C(C)C)CCC1(C)C1CCC4(CCCC42)N3C1)C(=O)C1(C)COC2(C)CCC1O2 (stereo unspecified) [Daphniphylline] (compound dose: 10 uM) | 0.75 ± 0.079
COc1cc(C(C)=O)cc(OC)c1O [Acetosyringone] (compound dose: 10 uM) | 0.885 ± 0.087
CC(CC(=O)C[C@@H](C)[C@H]1CC(=O)[C@@]2(C)C3=C(C(=O)[C@@H](O)[C@]12C)[C@@]1(C)CC[C@H](O)C(C)(C)[C@@H]1C[C@@H]3O)C(=O)O (stereo partly specified) [Ganoderic acid G] (compound dose: 10 uM) | 0.973 ± 0.16
CC(=O)OC(CC(C)C1=C2C[C@H](O)C3[C@@]4(C)CCC(=O)C(C)(C)C4CC[C@]3(C)[C@@]2(C)CC1)C1OC1(C)C (stereo partly specified) [Alisol B 23-acetate] (compound dose: 10 uM) | 1.27 ± 0.24
C=C1C(=O)O[C@@H]2[C@H]3C(C)=CC[C@@]34O[C@@]4(C)CC[C@@H]12 [Arglabin] (compound dose: 10 uM) | 0.822 ± 0.039
C[C@H](C[C@H](O)[C@H]1OC1(C)C)C1=C2C[C@H](O)[C@H]3[C@@]4(C)CCC(=O)C(C)(C)[C@@H]4CC[C@]3(C)[C@@]2(C)CC1 [Alisol B] (compound dose: 10 uM) | 1.0307 ± 0.00045
CC(=O)OC[C@H]1O[C@@H](OC[C@H]2O[C@@H](OC(=O)[C@]34CCC(C)(C)C[C@H]3C3=CC[C@@H]5[C@@]6(C)CC[C@H](O[C@@H]7OC[C@H](O)[C@H](O)[C@H]7O[C@@H]7O[C@H](CO)[C@@H](O)[C@H](O)[C@H]7O)C(C)(C)[C@@H]6CC[C@@]5(C)[C@]3(C)CC4)[C@H](O)[C@@H](O)[C@@H]2O)[C@H](O)[C@@H](O)[C@@H]1O[C@@H]1O[C@@H](C)[C@H](O)[C@@H](O)[C@H]1O [Acanthopanaxoside B] (compound dose: 10 uM) | 1.01 ± 0.17
CC1(C)CC[C@]2(C(=O)O)CC[C@]3(C)C(=CC[C@@H]4[C@@]5(C)CC[C@H](O[C@@H]6O[C@H](C(=O)O)[C@@H](O)[C@H](O)[C@H]6O[C@@H]6O[C@H](CO)[C@@H](O)[C@H](O)[C@H]6O)C(C)(C)[C@@H]5CC[C@]43C)[C@@H]2C1 [Zingibroside R1] (compound dose: 10 uM) | 1.06 ± 0.15
COc1ccc2cc1Oc1ccc(cc1)C[C@H]1c3cc(c(OC)cc3CCN1C)Oc1c(OC)c(OC)cc3c1[C@H](C2)N(C)CC3 [Tetrandrine] (compound dose: 10 uM) | 1.11 ± 0.024
C[C@H](CC[C@@H](O[C@@H]1O[C@H](CO[C@@H]2O[C@H](CO)[C@@H](O)[C@H](O)[C@H]2O)[C@@H](O)[C@H](O)[C@H]1O[C@@H]1O[C@H](CO)[C@@H](O)[C@H](O)[C@H]1O)C(C)(C)O)[C@H]1CC[C@@]2(C)[C@@H]3CC=C4[C@@H](CC[C@H](O[C@@H]5O[C@H](CO)[C@@H](O)[C@H](O)[C@H]5O)C4(C)C)[C@]3(C)[C@H](O)C[C@]12C [Siamenoside I] (compound dose: 10 uM) | 1.1 ± 0.063
CC(CC(=O)C[C@@H](C)[C@H]1CC(=O)[C@@]2(C)C3=C(C(=O)C[C@]12C)[C@@]1(C)CC[C@H](O)C(C)(C)[C@@H]1C[C@@H]3O)C(=O)O (stereo partly specified) [Ganoderic acid B] (compound dose: 10 uM) | 0.774 ± 0.18

Reference: the supplement of paper PMC13094657
